Each structure is given as a SMILES string. Results filed as inconclusive are left out. Active and inactive are the calls of the source. Rule for the calls: active = hit-call score of the fitted dose curve at least 0.9, where 1 is the maximum; inconclusive = response in the unintended direction; inactive = score below 0.9.

This assay can be described thus: ACEA_AR_antagonist_AUC_viability: ACEA Biosciences xCELLigence Real-Time Cell Analysis on Androgen Receptor Antagonism for Viability (AID 2283776).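 Note: 22Rv1 human prostate cancer cells growing on impedance electrode plates; area under impedance growth curve at 80 h after dosing as viability; hits lower the growth signal relative to DMSO meaning cytotoxicity.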 The method, boiled down:
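Viability endpoint from label-free cell-index monitoring: 22Rv1 cultures treated with an eight-point 1:4 dilution series starting at 100 uM final, AUC at 80 h fitted against DMSO.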
In general, AC50 refers to the concentration giving half of the maximal activity seen. With `O=c1[nH]sc2ccccc12`, the AC50 is 7.87 µM (active). On the same count and under the same terms, next, `COc1cccc([C@H](O)C2CCN(CCc3ccc(F)cc3)CC2)c1OC`: 35.7 µM (active); `CN(C)C(=O)C1(N2CCCCC2)CCN(CC[C@@]2(c3ccc(Cl)c(Cl)c3)CN(C(=O)c3ccccc3)CCO2)CC1`: 11.5 µM (active). For the compound `c1ccc2ccccc2c1`, the compound was called inactive. On to `CCCCOC(=O)c1ccc(O)cc1`, for which the AC50 was 56.7 µM (active). Turning to `Clc1ccccc1C(c1ccccc1)(c1ccccc1)n1ccnc1`, the AC50 was 14.7 µM (active). With `CC(O)CC(C)(C)O` (centres undefined), the result was inactive.

As to `CCCCCCCCN(C)CCCCCCCC`, the call was inactive. On the same count and under the same terms, the entry for `Cc1cccc2ccccc12` is “inactive”; for `O=C(O)c1ccccc1-n1cc(C(=O)O)c(=O)c2cc(Nc3c(F)cc(F)cc3Cl)c(Cl)cc21` it is “inactive”; for `CCCCCCCC[Si](OCC)(OCC)OCC` it is “inactive”. For `Oc1ccc2ccccc2c1`, the call was inactive.

Regarding `Cc1ccc(C(C)C)cc1`, the outcome was inactive.

Turning to `O=C(O)Cn1c(=O)n(Cc2ccc(Br)cc2F)c(=O)c2ccc(Cl)cc21`, the result was inactive.

As to `NC(=O)c1nc(-c2cccc(-c3cc(F)ccc3OCC(F)(F)C(F)(F)F)c2)n[nH]1`, the AC50 is 19.3 µM (active). Same read-out and setting: the figure for `Cc1occc1C(=O)Nc1ccc(C(=O)N2CCC(F)(F)/C(=C\C(=O)N3CCC(N4CCCCC4)CC3)c3ccccc32)cc1` is 41.1 µM (active). As for `CC1(C)NC(=O)N(c2ccc([N+](=O)[O-])c(C(F)(F)F)c2)C1=O`, the AC50 was 68.9 µM (active). On to `CN1C(=O)CC[C@H]1c1cccnc1`, for which the compound was called inactive. Consider `Cc1cc2c(cc1C(F)(F)F)N(C(=O)Nc1ccc(Oc3cccnc3C)nc1)CC2`, for which the AC50 was 15.1 µM (active).

For `Clc1cc(Cl)c2c(c1)N=C1CCCCCN1C2`, the compound was called inactive. Still for that read-out and setting: the entry for `Cc1cn([C@H]2C[C@H](N=[N+]=[N-])[C@@H](CO)O2)c(=O)[nH]c1=O` is “inactive”. For `CCCCCCCCCCCO`, the AC50 is 85 µM (active). The same measure, in the same setting: next, `CCCCCCCCCCCC[N+](C)(C)C`: 9.45 µM (active). On to `COCC(C)OCC(C)OCC(C)O` (centres undefined), for which the result was inactive. The same measure, in the same setting: next, `Cc1ncc(CO)c(CO)c1O`: “inactive”; `CC[C@@H]1C[C@H](N(Cc2cc(C(F)(F)F)cc(C(F)(F)F)c2)C(C)=O)c2cc(C(F)(F)F)ccc2N1C(=O)OC(C)C`: “inactive”. Take `CCN(Cc1cccnc1)C(=O)c1cccc(Cl)c1[C@]1(C)C(=O)N(Cc2ccc(OC)cc2OC)c2ccc(Cl)cc21`: the AC50 is 20.7 µM (active). Take `CN1C(=O)N(c2ccccc2Br)Cc2cnc(Nc3ccc4c(c3)OCC(CO)O4)nc21` (centres undefined): the AC50 was 12.7 µM (active). For `CCCCCCCCCC(=O)O`, the compound was called inactive. On the same count and under the same terms, next, `O=C(O)c1ccccc1C(=O)OCc1ccccc1`: “inactive”. On to `COc1ccc2cc(S(=O)(=O)N[C@H](CC(=O)N[C@H](Cc3ccc(CN4[C@H](C)CCC[C@@H]4C)cc3)C(=O)N(C)C(C)C)c3ccc4c(c3)OCO4)ccc2c1`, for which the AC50 is 9.32 µM (active). For the compound `c1ccc2n[nH]nc2c1`, the compound was classed as inactive. Still for that read-out and setting: the entry for `CCO[Si](CCCNC(N)=O)(OCC)OCC` is “inactive”; for `OCCO` it is “inactive”.

Source of the values: PubChem BioAssay (EPA / NIEHS).
